# Assay results published in paper PMC5540273 (PLoS ONE, 2017).
# Test system: SRC
# Conditions: concentration: 1 μM, replicates: in singlicate; n = 1
# 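Also: KINOMEscan kinase panel screen.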
row,Compound,%Inh
1,c1ccc(Oc2ccc(Nc3ccnc4cc(-c5ccc(CNCCN6CCOCC6)o5)ccc34)cc2)nc1 [GW567145],22%
2,Cn1cc(-c2[nH]c3cc(NC(=O)[C@H](N)C4CCCCC4)cc4c3c2C=NNC4=O)cn1,98.3%
3,O=C(Nc1cccc(-c2nn3ccccc3c2-c2ccnc(Nc3cccc(F)c3)n2)c1)c1c(F)ccc(F)c1Cl [GSK357952],45%
4,Cc1ccc(C)c(NC(=O)NC2CCN(c3ccnc(Nc4ccc(F)cc4)n3)C2)c1 (stereo not shown) [GSK1379720],0%
5,O=C(Nc1n[nH]c2cc(-c3ccoc3)ccc12)C1CC1 [SB-738481],0%
6,COc1cccc(C(=O)Nc2cccc(Oc3ccc4nc(NC(=O)C5CC5)cn4n3)c2)c1,94.1%
7,Cc1ccc(S(=O)(=O)Nc2ccc(Nc3nccc(Nc4cccc5[nH]ncc45)n3)cc2)cc1 [GSK581271],64%
8,CN(C)Cc1ccc(-c2ccc3c(Nc4ccc(Oc5ccccn5)cc4)ccnc3c2)o1 [GW567148],36%
9,Nc1ncc(-c2ccc3nccc(-c4ccncc4)c3c2)cc1S(=O)(=O)N1CCOCC1 [GSK1627798],0%
10,CC(=O)Nc1nc2cnc(Nc3cc(NC(=O)c4cccc(C5(C#N)CC5)c4Cl)ccc3C)nc2s1,45%
11,Cl.Cl.NCC(NC(=O)c1cc(-c2ccccc2)c(-c2ccnc3[nH]ccc23)s1)c1ccccc1 (stereo not shown) [GSK1321561],69%
12,COc1cccc(C2=C(Nc3ccc(Cl)c(C(=O)O)c3)C(=O)NC2=O)c1 [SB-390769],0%
13,O=c1[nH]cc(-c2ccc(N3CCOCC3)cc2)c2sc(-c3cn[nH]c3)cc12 [GSK2276055],0%
14,Cn1cc(-c2ccc3c(c2)CCN3C(=O)Cc2cccc(F)c2)c2c(N)ncnc21 [GSK2603358],4%
15,CN1CCN(CCCNc2nccc(-c3c(-c4ccc(F)cc4)nn4cc(C(F)(F)F)ccc34)n2)CC1 [GW621581],14%
16,Cc1ccc(C(=O)Nc2ccc(Nc3ccnc4cc(-c5nccs5)ccc34)cc2O)cc1.Cl [GW494702],60%
17,CC(C)(C)c1ccc2nccc(Nc3cccc(O)c3)c2c1 [GW856795],96.7%

row,Compound,%Inh
1,Nc1n[nH]c2cnc(-c3ccccc3)cc12 [SB-642124],0%
2,CCc1ccc(-c2ccc3c(c2)-c2c(cnn2C)S(=O)(=O)N3C)cc1,0%
3,O=C(Nc1n[nH]c2nc(-c3ccc(O)cc3)ccc12)C1CC1 [SB-710363],0%
4,CC(=O)N1CCN(c2ccc(Nc3nccc(-c4sc(C(C)C)nc4-c4cccc(NS(=O)(=O)c5cccc(Cl)c5)c4)n3)cn2)CC1 [GSK1660437],85%
5,c1ccc(-c2n[nH]cc2Nc2ccnc3ccccc23)nc1 [GW694077],0%
6,Oc1cc(Nc2ccnc3cc(I)ccc23)ccc1F [GW552771],67%
7,COc1ccc(Nc2nccc(N3CCC(NC(=O)Nc4cccc(OC)c4)C3)n2)cc1 (stereo not shown) [GSK1379742],5%
8,COc1cc(Nc2nccc(-c3c(-c4cccc(NC(=O)c5c(F)cccc5F)c4)nn4ccccc34)n2)cc(OC)c1OC [GSK323521],22%
9,c1ccc(-c2cnc3nccnn23)cc1 [AH20685],0%
10,C[C@@H](Oc1cc(-n2cnc3cc(-c4ccnc(NCCS(C)(=O)=O)c4)ccc32)sc1C(N)=O)c1ccccc1Cl [GSK907232],48%
11,COc1cc(Nc2ncc3c(C)nc(-c4cc5ccccc5[nH]4)n3n2)cc(OC)c1OC [GW869516],90.1%
12,Cl.c1ccc(-c2ccc3c(Nc4ccc5[nH]ncc5c4)ccnc3c2)nc1 [GW440137],33%
13,Cl.c1ccc(-c2ccc3c(Nc4ccc5[nH]ccc5c4)ccnc3c2)nc1 [GW440138],60%
14,Cl.NC(=O)c1cccc(Nc2nccc(Nc3ccc(Oc4c(Cl)cccc4Cl)c(Cl)c3)n2)c1 [GW659009],18%
15,O=C(Nc1ccccc1F)NC1CCN(c2ccnc(Nc3ccc(F)cc3)n2)CC1 [GSK1379800],0%
16,COc1ccc(-c2coc3ccc(-c4nnc(SCc5ccc(OC)c(C(F)(F)F)c5)o4)cc23)cc1,4%
17,Clc1ccc(-c2nn3ncccc3c2-c2ccnc(Nc3ccc4c(c3)OCCO4)n2)cc1 [GW829116],44%
